# In PubChem BioAssay:
# Activity calls are given as the source filed them. Unless noted, the rule behind the calls is not given here.
# Experiments:
# [1] = tested on: Wnt5a (protein binding on small-molecule microarray); experiment: Wnt5a binders on small-molecule microarray, primary screen, biophysical, 635/667 nm fluorescence (AID 1142); conditions: 635 nm fluorescence, higher = more signal;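 note: fluorescence read at 667 nm with signal to noise per printed feature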
# [2] = cell viability in Huh7 cells, primary screen, cytotoxicity control for HCV replication inhibitor project, CellTiter-Glo luminescence, basal, 48 h (AID 1143); conditions: Huh7 HCV replicon, higher = more signal, called active from +8 up or from −8 down;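 note: Huh7 hepatoma cells carrying a hepatitis C replication reporter with no stimulus; test concentration not given here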
# [3] = P. aeruginosa biofilm formation inhibitors, primary screen, PAO1 strain, BacTiter-Glo luminescence, LB-PBS (AID 1144); conditions: 12 h, higher = more signal
# [4] = CREB reporter modulators without forskolin, primary screen, cell-based, PC12, CRE-LacZ reporter, unstimulated (AID 1145); conditions: no forskolin, luminescence, 4.5 h, higher = more signal, called active from +8 up or from −8 down
# [5] = CREB reporter modulators under forskolin, primary screen, cell-based, PC12, CRE-LacZ reporter, forskolin-stimulated (AID 1146); conditions: luminescence, 4.5 h, higher = more signal, called active from +8 up or from −8 down;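 note: PC12 cells with 6xCRE LacZ reporter stimulated by forskolin 10 µM; beta-galactosidase reporter signal reflecting CREB driven transcription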
# [6] = target: Streptavidin (Streptomyces avidinii) (UniProt P22629); experiment: streptavidin binders on small-molecule microarray, primary screen, artefact control for SMM compound annotation, biophysical, 635/667 nm fluorescence (AID 1147); conditions: streptavidin binding, higher = more signal;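 note: signal reflects streptavidin binding to arrayed compounds as a control protein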
# Chain of Streptavidin (Streptomyces avidinii) (P22629 whole entry, looked up): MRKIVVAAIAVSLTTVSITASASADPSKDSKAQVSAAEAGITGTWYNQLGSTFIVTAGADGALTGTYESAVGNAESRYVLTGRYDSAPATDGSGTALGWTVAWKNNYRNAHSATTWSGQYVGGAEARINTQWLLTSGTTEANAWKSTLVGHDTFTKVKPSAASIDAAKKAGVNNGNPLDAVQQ
# [7] = small-molecule binders of probe aInhba, primary screen, biochemical, small-molecule microarray, 635/667 nm fluorescence (AID 1148); conditions: higher = more signal;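 note: score merges 667nm spot fluorescence with signal-to-noise for antibody binding to printed compounds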
# Torsin-1A (Homo sapiens) [8] = target: Torsin-1A (Homo sapiens) (UniProt O14656); experiment: torsin A binders from cell lysate, primary screen, small-molecule microarray, wild-type, 635/667 nm (AID 1149); conditions: COS7 hTOR1A-WT lysate, 635 nm fluorescence, higher = more signal
# Chain of Torsin-1A (Homo sapiens) (O14656 whole entry, looked up): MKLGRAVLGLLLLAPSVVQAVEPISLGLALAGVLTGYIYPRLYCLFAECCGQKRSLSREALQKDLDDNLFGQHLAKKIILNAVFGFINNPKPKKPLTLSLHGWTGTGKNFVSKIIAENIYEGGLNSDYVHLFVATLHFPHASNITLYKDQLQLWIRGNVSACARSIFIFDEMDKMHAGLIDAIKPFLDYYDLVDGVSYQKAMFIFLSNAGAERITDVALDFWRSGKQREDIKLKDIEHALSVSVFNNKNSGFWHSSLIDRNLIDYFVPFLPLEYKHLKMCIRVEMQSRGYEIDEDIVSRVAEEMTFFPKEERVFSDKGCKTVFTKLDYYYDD
# Torsin-1A (Homo sapiens) [9] = target: Torsin-1A (Homo sapiens) (UniProt O14656); experiment: small-molecule binders of mutant TOR1A in lysate, primary screen, cell lysate, small-molecule microarray, COS7 lysate, 635/667 nm fluorescence (AID 1150); conditions: COS7 hTOR1A mutant lysate, 635 nm fluorescence, higher = more signal;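 note: score pools 667 nm emission and signal to noise measuring lysate protein binding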
# [10] = tested on: Sonic hedgehog protein (Shh); experiment: small-molecule binders of Shh protein, primary screen, biochemical, small-molecule microarray, 635/667 nm fluorescence (AID 1151); conditions: small-molecule microarray binding, 635 nm fluorescence; higher = more signal;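 note: Shh protein binding to compounds spotted on small-molecule microarray slides; score combines spot fluorescence intensity with signal-to-noise across triplicate slides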
# [11] = E. coli DRC41 culture turbidity changes, primary screen, E. coli filamentation inducer project, strain DRC41, OD650, 48 h (AID 1152);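 note: E. coli MC1000 strain DRC41 lacking acrAB efflux pump and sulA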; conditions: E. coli DRC41 (acrAB sulA), higher = more signal, called active from +8 up or from −8 down
# [12] = small-molecule binders of probe aLefty1, primary screen, biochemical, small-molecule microarray, 635/667 nm fluorescence (AID 1153); conditions: higher = more signal;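 note: score merges spot fluorescence with signal-to-noise ratio from the scanned slide images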
# [13] = PSAC antagonists in infected red cells, primary screen, cell-based, P. falciparum Indochina, OD700, 1 h (AID 1154); conditions: P. falciparum Indochina infected RBC osmotic lysis, higher = more signal, called active from +8 up or from −8 down
# [14] = PSAC antagonists in infected red cells, primary screen, cell-based, P. falciparum Indochina, OD700, 2 h (AID 1155);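 note: lysis reports solute entry through the parasite surface anion channel PSAC; channel blockers reduce lysis of infected cells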; conditions: P. falciparum Indochina infected erythrocytes, osmotic lysis OD700; higher = more signal, called active from +8 up or from −8 down
# [15] = osmotic lysis modulators in infected erythrocytes, primary screen, PSAC antagonist project, cell-based, P. falciparum Indochina, OD700, 3 h (AID 1156); conditions: higher = more signal, called active from +8 up or from −8 down
# [16] = PSAC antagonists in infected red cells, primary screen, cell-based, P. falciparum Indochina, OD700, 18 h (AID 1157); conditions: P. falciparum Indochina infected erythrocytes, osmotic lysis OD700, 18 h; higher = more signal, called active from +8 up or from −8 down
# [17] = modulators of S6 phosphorylation in cells, primary screen, cell-based, A549, cytoblot, luminescence, serum-stimulated (AID 1158); conditions: A549 phospho-S6 cytoblot, 5 h, higher = more signal;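 note: serum-stimulated A549 lung adenocarcinoma cells; signal is phosphorylated S6 detected by cytoblot immunostaining with HRP secondary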
# [18] = target: NADPH oxidase 2 (Homo sapiens) (UniProt P04839); experiment: NOX2-dependent H2O2 signal modulators, primary screen, NOX inhibitor project, cell-based, HEK293-NOX2, PMA-stimulated, Amplex Red fluorescence (AID 1159); conditions: 45 min, higher = more signal, called active from +8 up or from −8 down; note: test concentration not given here
# Chain of NADPH oxidase 2 (Homo sapiens) (P04839 whole entry, looked up): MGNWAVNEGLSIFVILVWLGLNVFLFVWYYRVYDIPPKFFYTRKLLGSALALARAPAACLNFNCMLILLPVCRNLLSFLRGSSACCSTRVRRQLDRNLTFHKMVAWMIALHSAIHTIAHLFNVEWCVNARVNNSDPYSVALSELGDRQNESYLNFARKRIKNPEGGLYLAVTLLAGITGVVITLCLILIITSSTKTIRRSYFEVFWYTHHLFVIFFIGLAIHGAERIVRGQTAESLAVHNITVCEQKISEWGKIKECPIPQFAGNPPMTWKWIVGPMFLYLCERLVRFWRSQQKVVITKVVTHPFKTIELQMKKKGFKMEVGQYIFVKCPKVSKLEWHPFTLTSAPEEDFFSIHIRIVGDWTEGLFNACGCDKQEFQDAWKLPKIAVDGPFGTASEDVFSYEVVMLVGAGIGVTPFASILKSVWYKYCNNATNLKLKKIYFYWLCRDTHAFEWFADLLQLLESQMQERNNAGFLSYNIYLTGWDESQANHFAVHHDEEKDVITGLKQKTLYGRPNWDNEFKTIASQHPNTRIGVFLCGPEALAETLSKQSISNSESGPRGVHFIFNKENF
# [19] = target: NADPH oxidase 4 (Homo sapiens) (UniProt Q9NPH5); experiment: NOX4-dependent H2O2 signal modulators, primary screen, NOX inhibitor project, cell-based, HEK293-NOX4, tetracycline-induced, Amplex Red fluorescence (AID 1160); conditions: 45 min, higher = more signal, called active from +8 up or from −8 down
# Chain of NADPH oxidase 4 (Homo sapiens) (Q9NPH5 whole entry, looked up): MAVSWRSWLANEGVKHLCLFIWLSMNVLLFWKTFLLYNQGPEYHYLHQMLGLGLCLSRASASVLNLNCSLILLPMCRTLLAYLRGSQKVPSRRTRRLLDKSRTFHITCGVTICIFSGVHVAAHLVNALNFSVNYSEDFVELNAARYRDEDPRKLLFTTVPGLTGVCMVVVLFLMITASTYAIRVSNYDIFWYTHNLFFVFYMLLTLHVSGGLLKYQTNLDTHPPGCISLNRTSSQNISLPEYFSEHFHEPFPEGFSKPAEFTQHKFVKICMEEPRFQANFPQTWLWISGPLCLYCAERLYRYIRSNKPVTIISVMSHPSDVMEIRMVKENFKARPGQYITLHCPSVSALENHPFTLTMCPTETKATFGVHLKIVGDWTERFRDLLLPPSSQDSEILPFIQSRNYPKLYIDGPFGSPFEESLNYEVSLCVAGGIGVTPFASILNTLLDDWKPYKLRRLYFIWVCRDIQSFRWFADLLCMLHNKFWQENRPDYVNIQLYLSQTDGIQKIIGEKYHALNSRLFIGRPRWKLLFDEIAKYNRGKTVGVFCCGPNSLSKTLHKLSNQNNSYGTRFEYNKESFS
# [20] = target: NADPH oxidase 5 (Homo sapiens) (UniProt Q96PH1); experiment: NOX5-dependent H2O2 signal modulators, primary screen, NOX inhibitor project, cell-based, HEK293-NOX5, Amplex Red fluorescence (AID 1161); conditions: HEK293-NOX5, ionomycin, 45 min, higher = more signal
# Chain of NADPH oxidase 5 (Homo sapiens) (Q96PH1 whole entry, looked up): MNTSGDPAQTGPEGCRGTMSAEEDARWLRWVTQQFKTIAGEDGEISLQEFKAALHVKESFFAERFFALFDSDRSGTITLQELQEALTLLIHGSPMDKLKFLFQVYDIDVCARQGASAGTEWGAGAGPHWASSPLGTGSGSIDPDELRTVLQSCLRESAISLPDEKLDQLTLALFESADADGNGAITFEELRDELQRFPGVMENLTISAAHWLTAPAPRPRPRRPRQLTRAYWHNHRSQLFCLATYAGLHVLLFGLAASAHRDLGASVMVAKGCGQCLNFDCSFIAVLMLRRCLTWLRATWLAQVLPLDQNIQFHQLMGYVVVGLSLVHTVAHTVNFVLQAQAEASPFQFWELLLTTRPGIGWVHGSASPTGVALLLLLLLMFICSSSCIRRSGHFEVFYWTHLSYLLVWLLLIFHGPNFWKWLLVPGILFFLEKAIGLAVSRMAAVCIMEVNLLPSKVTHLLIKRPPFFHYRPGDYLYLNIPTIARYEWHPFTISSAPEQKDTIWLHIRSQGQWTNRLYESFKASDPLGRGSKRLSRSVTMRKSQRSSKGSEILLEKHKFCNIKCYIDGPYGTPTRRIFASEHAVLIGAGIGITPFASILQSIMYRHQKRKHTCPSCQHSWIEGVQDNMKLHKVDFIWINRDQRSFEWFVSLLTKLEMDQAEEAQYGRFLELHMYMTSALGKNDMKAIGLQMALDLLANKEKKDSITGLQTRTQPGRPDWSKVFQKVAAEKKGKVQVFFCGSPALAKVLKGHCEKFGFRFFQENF
SMILES,composite z-score [1],z-score [2],z-score [3],z-score [4],z-score [5],composite z-score [6],composite z-score [7],composite z-score (Torsin-1A (Homo sapiens) [8]),composite z-score (Torsin-1A (Homo sapiens) [9]),composite z-score [10],z-score [11],composite z-score [12],z-score [13],z-score [14],z-score [15],z-score [16],z-score [17],z-score [18],z-score [19],z-score [20]
C=CCNC(=O)[C@H]1[C@@H]2C(=O)O[C@@H](c3ccccc3)[C@@H](c3ccccc3)N2[C@@H](c2ccc(OCCO)cc2)[C@]12C(=O)Nc1ccc(C#CC3=CCCCC3)cc12,0.722,-4.45 (inactive),0.334 (inactive),0.775 (inactive),-0.267 (inactive),0.376,-0.0136,0.127,0.578,1.54,0.951 (inactive),-0.101,2.36 (inactive),1.66 (inactive),-1.04 (inactive),1.4 (inactive),-0.571,1.24 (inactive),-1.05 (inactive),1.02
COc1ccc(C(O)C2C=CC3C(=O)N(c4ccccc4)C(=O)C3N2Nc2ccccc2F)cc1OCc1ccccc1 (stereo not given),0.353,0.0131 (inactive),-0.547 (inactive),-0.143 (inactive),-0.269 (inactive),1.47,1.14,0.281,0.671,-0.876,-1 (inactive),0.5,9.5 (active),2.5 (inactive),0.361 (inactive),1.17 (inactive),-1.12,-1.18 (inactive),-2.79 (inactive),-1.17
CCOC(=O)[C@H]1CC=C2CC1C(=O)N1CCC[C@@H]1[C@@H]2O[Si](C)(C)C(C)(C)C (stereo not given in full),-0.395,-6.23 (inactive),-0.451 (inactive),-0.776 (inactive),-0.661 (inactive),-1.49,-0.238,-0.55,-0.83,0.398,-0.94 (inactive),-0.471,2.09 (inactive),0.493 (inactive),-0.42 (inactive),0.378 (inactive),-0.409,0.461 (inactive),-0.625 (inactive),-3.9
O=C1C[C@]2(c3ccc([N+](=O)[O-])cc3)C(=O)N(CCN3CCOCC3)c3cc(CO)ccc3[C@H]2N1C1CCCCC1,-0.179,-2.16 (inactive),-0.02 (inactive),-0.322 (inactive),0.254 (inactive),-0.834,-0.0021,-0.489,-0.517,-0.132,0.918 (inactive),-0.0108,1.23 (inactive),-0.837 (inactive),-0.584 (inactive),-0.507 (inactive),1.51,-0.791 (inactive),-0.0781 (inactive),1.18
CC(C)(C)C(=O)N[C@@H](c1ccc(Cl)cc1)[C@]1(C)C[C@H]1C1CCCCC1,0.182,-2.95 (inactive),-0.153 (inactive),0.197 (inactive),0.456 (inactive),2.44,0.634,0.895,1.18,-0.546,-0.913 (inactive),1.06,0.671 (inactive),0.418 (inactive),0.0711 (inactive),0.887 (inactive),-0.191,-0.0125 (inactive),-1.05 (inactive),-0.0713
